Assay results published in PubChem BioAssay.

test system: Sonic hedgehog protein (Shh); test: Sonic hedgehog microarray binding compounds – biochemical, small-molecule microarray, 635/667 nm fluorescence, primary screen (AID 1151); conditions: 635 nm fluorescence, higher = more signal;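 note: Shh protein binding to compounds spotted on small-molecule microarray slides; score combines spot fluorescence intensity with signal-to-noise across triplicate slides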

Compound	composite z-score
C=C(C(=O)CC[C@H](OC(=O)c1ccccc1-c1ccccc1C(=O)O)c1ccc(CO)o1)C(C)C	1.71
C#CCCCON=C1C[C@@H](O)[C@@H](O)[C@@H]2[C@@H]3C(=O)N(Cc4ccc5c(c4)OCO5)C(=O)[C@@H]3CC[C@H]12	1.42
COC(=O)c1ccc(C#CC(NP(=O)(c2ccccc2)c2ccccc2)c2ccccc2)cc1 (configuration not stated)	0.918
CCOC(=O)C1=CC[C@@H](c2ccc(-c3ccc(OCc4ccccc4)cc3)c(OC)c2)N(S(=O)(=O)c2ccc(C)cc2)[C@H]1c1ccccc1	1.15
CC(c1ccccc1)C(O)C1C=CC2C(=O)N(C)C(=O)C2N1N(c1ccccc1)c1ccccc1 (configuration not stated)	-0.586
C=C[C@H](OC)[C@@H](OC(=O)Nc1ccc(SC)cc1)c1ccc(O)c(F)c1	1.6
C=C(CCCC)C(=O)CC[C@@H](OC(C)=O)c1ccccc1OCCO	0.276
CC(=O)NCCCC[C@@H]1NC(=O)[C@H]2C[C@@H](C(=O)NCCCCCCN(C)C)[C@@H](c3cccc(OCCO)c3)N2C1=O	2.22
CCCC=C(CCC)[C@@H](NS(=O)(=O)c1cccc(C(F)(F)F)c1)c1ccc(C(=O)OC)cc1	0.116
O=C(NCc1ccccc1)[C@@]1(Cc2ccccc2)COC(c2ccc(OCCCO)cc2)=N1	-0.587
[N-]=[N+]=NCc1ccccc1[C@H]1OC(c2ccc(OCCCO)cc2)=N[C@@]1(Cc1ccccc1N=[N+]=[N-])C(=O)NCc1ccccc1	0.033
NC(=O)NCC#Cc1ccc2c(c1)[C@]1(C(=O)N2)[C@H](C(=O)N2CCCCCCC2)[C@H]2C(=O)O[C@H](c3ccccc3)[C@H](c3ccccc3)N2[C@@H]1c1ccccc1OCCO	0.81
